# Results published in the supplement of paper PMC11417369.
# ± gives the standard deviation of the averaged measurements. The full ranking holds about 25,000 sequences; the median of “ln(normalized median fluorescence intensity)” is about 10, and the highest 2% start at about 12. The list comes from a sample in which the highest values are over-represented; it also holds similar and randomly drawn sequences.
# System: PfAP2-G AP2 domain (GST-tagged)
# Assay: gcPBM binding intensity (ln(normalized median fluorescence intensity)); higher = stronger DNA binding
# Method in brief: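 Probes on an Agilent 4 × 180k array were primer-extended, double-stranded and 36 bp long, taken from intergenic genomic regions, with negative controls added. GST-tagged P. falciparum DNA-binding domains from E. coli, about 25 μg on average, were applied to the array for 1 h in 1× PBS containing 1% milk, 0.2 mg/ml BSA, 0.5% salmon testes DNA and 0.03% Triton X-100. Binding intensity, obtained after Alexa488 anti-GST antibody detection and a 488 nm scan, is the highest Masliner-normalised natural-log median intensity across replicate spots of either probe orientation.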
row,Sequence,gcPBM binding intensity (ln)
1,TGTGAAATAAAATTTGTACACACATATATATATATA [CACACA_site8093],11.1 ± 0.73
2,TTATTTTCATATAGGTGTACATAAAAATATTCTTAT [XGTACX_site8861],11.6 ± 0.82
3,GTAAAAAAAAAAAAAAGTACATTATACATATATTTA [XGTACX_site5447],11.3 ± 0.81
4,TTATTGTACTTGCTCGCATGCAATAAAAATATATTA [TGCATGCA_site580],11.2 ± 1.1
5,AGGTGAGCTCAGACTACACACACAAAGAAAAAAATA [CACACA_site8439],10.2 ± 0.28
6,TGTAAGTATTCTTGAGGTACACATATAAATATAGTA [XGTACX_site3207],11.4 ± 0.79
7,ATTTATATATATTTATGTACGTATTAATTTTTTTTT [XGTACX_site3877],11.5 ± 0.88
8,AAAAAAGAAACAAACACACATACATACAAACAAACA [CACACA_site142],10.3 ± 0.28
9,CACAAAAGTAAGCACGCACACACAACATGAAATAAA [CACACA_site7938],10.4 ± 0.18
10,AATTTTCAATAGTATACACACAATTCTATAAATATA [CACACA_site6650],9.84 ± 0.042
11,TAAAACATATATACAAGTACACAAAGGATATATATA [XGTACX_site3710],11.4 ± 0.95
12,AAAAAAAAATTGTGTACACATAATTATATCATATGT [CACACA_site4500],11.7 ± 0.89
13,TATATATGTATCAAGTGTACAGTTTTAAAAAAAAAA [XGTACX_site6011],11.4 ± 0.87
14,TATAAATACATACGTACACACAAATATTAAAATATA [CACACA_site5129],11.5 ± 0.87
15,AAAAAAAAAAAAAGTACACACTTATAAAATATTATG [CACACA_site4639],11.6 ± 1.1
16,ATATAATGAAGTGAATGTACATATAAAATGTAAAAA [XGTACX_site8052],11.1 ± 0.43
17,TAAATAGATGTTTTATGTACGTATAAATAAAAAAAA [XGTACX_site3412],11.7 ± 0.88
18,AAACATGATTATTATAGTACAATTATAATTATTATA [XGTACX_site2590],10.8 ± 0.59
19,AAAAAATGCGACATGTGTACACATATATATATATAT [XGTACX_site1679],11.8 ± 0.99
20,TTTATTTTTCCATATGCACACACACCGTATATATAA [CACACA_site8293],10.3 ± 0.16
21,ATATGTATGAAGTGTACACATATATTGTATTTTCTT [CACACA_site5503],11.7 ± 0.91
22,TTTTTTTTTTTGTTCACACATATACTTTTATTTTGG [CACACA_site4250],10.2 ± 0.23

row,Sequence,gcPBM binding intensity (ln)
1,TAGGGTAGTTATAATTGTACTTTTCTCCAAAAAAAA [XGTACX_site7321],11.3 ± 0.81
2,AATATTTTGATGTGTACACATTAATACAGTTTTACA [CACACA_site5711],11.7 ± 0.91
3,AATGAATAAATAAACACACACACATATATAAATATG [CACACA_site6160],10.05 ± 0.014
4,TTTTTATTTTTTAGTAGTACACACTTTTTGAACCTT [XGTACX_site1091],11.6 ± 0.97
5,AAAAAAAAAAAAAAGAGTACACAGACGTTCAAAGGT [XGTACX_site7566],11.7 ± 0.77
6,TAAAATTTGTACATAGTGCAATTTTTTTTTTTTTTT,10.7 ± 0.52
7,GGCAAATTTATTATACCCACATACATACATACATAC [XGTACX_negctrl_site186],10.8 ± 0.62
8,AATTTAATATAATGCACACATAAAAAAAAAATCAAA [CACACA_site1],10.1 ± 0.18
9,TTTTTTTTGTGTATTTGTACATAATATATATATATA [XGTACX_site7092],10.9 ± 0.49
10,TAAAAAAAAAAAAAAGTACACACTTATAAAATATTA [CACACA_site872],11.6 ± 1
11,ATATAAAAAAAAAAAAGTACACATAAACAAATGCAT [XGTACX_site4241],11.7 ± 1
12,TATTATCTGTAGTGTACACATATTATATAGTACTTT [CACACA_site4582],11.8 ± 1
13,TTCATTAATGTGTAATGTACTTGTAATATGGGATTA [XGTACX_site3903],11.1 ± 0.82
14,CAAAGGAAATGGTGTACACAATTTTTCCTTTTTCGT [CACACA_site4800],11.8 ± 1.2
15,AATTATTTTAGAAACACACAAATTAGAAAAAACATA [CACACA_site7673],10.2 ± 0.24
16,CAAAGATAAAATGATGCACACAAAAGGGTGTAATAT [CACACA_site8499],10.25 ± 0.014
17,CCCCCCGTGTTATATACACACATAATCAAATAAAAT [CACACA_site4111],11.8 ± 0.99
18,ATCTGACAAAAGTGTACACATATATATATATATATA [CACACA_site4814],11.7 ± 1.2
19,ATATATGTATATTTATGTACGTATTCCTGTATAGTC [XGTACX_site5763],11.5 ± 0.85
20,ATAAAAAAAAAAAAAAGTACACATATAAAAGTATTG [XGTACX_site8265],11.6 ± 0.91
21,ATAACATAACATAATACACACATATAAAAAAGAAAT [CACACA_site3028],10.1 ± 0.18
22,TAATTATTTTTATATTGTACAATATGTAAATATATA [XGTACX_site592],10.8 ± 0.58
